# System: Salmonella enterica serovar Typhimurium 14028s
# Test: approximate change in surviving CFU after surface colonization relative to water-only control (log10 CFU/mL change); higher = more surviving bacteria (less inhibition of surface colonization)
# Conditions: not stated (Biolog proprietary concentration), surface: plastic 96-well plate, 20-24 h at 25 °C
structure (smiles),measurement,setting,value
Cc1cn([C@H]2C[C@H](O)[C@@H](CO)O2)c(=O)[nH]c1=O [Thymidine],approximate change in surviving CFU (log10),"Biolog plate: PM1, Biolog well: C12",1.5
same,approximate change in surviving CFU (log10),"Biolog plate: PM3, Biolog well: F9",-0.193
NC(=O)C[C@H](N)C(=O)O [L-Asparagine],approximate change in surviving CFU (log10),"Biolog plate: PM1, Biolog well: D1",0.944
same,approximate change in surviving CFU (log10),"Biolog plate: PM3, Biolog well: A9",0.451
N[C@H](CC(=O)O)C(=O)O [D-Aspartic Acid],approximate change in surviving CFU (log10),"Biolog plate: PM1, Biolog well: D2",1.01
same,approximate change in surviving CFU (log10),"Biolog plate: PM3, Biolog well: C5",0.816
CO[C@H]1O[C@H](CO)[C@H](O)[C@H](O)[C@H]1O [a-Methyl-D-Galactoside],approximate change in surviving CFU (log10),"Biolog plate: PM1, Biolog well: D8",1.72
O=c1ccn([C@@H]2O[C@H](CO)[C@@H](O)[C@H]2O)c(=O)[nH]1 [Uridine],approximate change in surviving CFU (log10),"Biolog plate: PM1, Biolog well: D12",1.74
same,approximate change in surviving CFU (log10),"Biolog plate: PM3, Biolog well: F11",-0.236
NC(=O)CC[C@H](N)C(=O)O [L-Glutamine],approximate change in surviving CFU (log10),"Biolog plate: PM1, Biolog well: E1",0.322
same,approximate change in surviving CFU (log10),"Biolog plate: PM3, Biolog well: B1",-0.0429
Nc1ncnc2c1ncn2[C@@H]1O[C@H](CO)[C@@H](O)[C@H]1O [Adenosine],approximate change in surviving CFU (log10),"Biolog plate: PM1, Biolog well: E12",0.622
same,approximate change in surviving CFU (log10),"Biolog plate: PM3, Biolog well: F3",0.751
O=C(O)CO [Glycolic Acid],approximate change in surviving CFU (log10),"Biolog plate: PM1, Biolog well: F9",0.736
same,approximate change in surviving CFU (log10),"Biolog plate: PM2, Biolog well: E9",0.644
O=c1[nH]cnc2c1ncn2[C@@H]1O[C@H](CO)[C@@H](O)[C@H]1O [Inosine],approximate change in surviving CFU (log10),"Biolog plate: PM1, Biolog well: F12",1.65
same,approximate change in surviving CFU (log10),"Biolog plate: PM3, Biolog well: F12",-0.365
N[C@@H](CO)C(=O)O [L-Serine],approximate change in surviving CFU (log10),"Biolog plate: PM1, Biolog well: G3",1.07
same,approximate change in surviving CFU (log10),"Biolog plate: PM3, Biolog well: B10",0.107
C[C@@H](O)[C@H](N)C(=O)O [L-Threonine],approximate change in surviving CFU (log10),"Biolog plate: PM1, Biolog well: G4",1.03
same,approximate change in surviving CFU (log10),"Biolog plate: PM3, Biolog well: B11",-0.129
C[C@H](N)C(=O)O [L-Alanine],approximate change in surviving CFU (log10),"Biolog plate: PM1, Biolog well: G5",0.987
same,approximate change in surviving CFU (log10),"Biolog plate: PM3, Biolog well: A7",0.129
NCCc1ccc(O)cc1 [Tyramine],approximate change in surviving CFU (log10),"Biolog plate: PM1, Biolog well: H4",0.537
same,approximate change in surviving CFU (log10),"Biolog plate: PM3, Biolog well: E3",-1.37
NC(=O)[C@H]1O[C@@H](O)[C@H](O)[C@@H](O)[C@@H]1O [Glucuronamide],approximate change in surviving CFU (log10),"Biolog plate: PM1, Biolog well: H7",1.03
same,approximate change in surviving CFU (log10),"Biolog plate: PM3, Biolog well: E6",0.622
CC(=O)N[C@H]1C(O)O[C@H](CO)[C@H](O)[C@@H]1O (stereo partly drawn) [N-Acetyl-D-Galactosamine],approximate change in surviving CFU (log10),"Biolog plate: PM2, Biolog well: B1",0.622
same,approximate change in surviving CFU (log10),"Biolog plate: PM3, Biolog well: E12",-0.129
CC(N)=O [Acetamide],approximate change in surviving CFU (log10),"Biolog plate: PM2, Biolog well: G1",-0.365
same,approximate change in surviving CFU (log10),"Biolog plate: PM3, Biolog well: E4",-1.76
N=C(N)NCCC[C@H](N)C(=O)O [L-Arginine],approximate change in surviving CFU (log10),"Biolog plate: PM2, Biolog well: G4",0.966
same,approximate change in surviving CFU (log10),"Biolog plate: PM3, Biolog well: A8",0.236
NCC(=O)O [Glycine],approximate change in surviving CFU (log10),"Biolog plate: PM2, Biolog well: G5",0.494
same,approximate change in surviving CFU (log10),"Biolog plate: PM3, Biolog well: B2",0.15
N[C@@H](Cc1c[nH]cn1)C(=O)O [L-Histidine],approximate change in surviving CFU (log10),"Biolog plate: PM2, Biolog well: G6",1.01
same,approximate change in surviving CFU (log10),"Biolog plate: PM3, Biolog well: B3",0.279
N[C@@H](CCO)C(=O)O [L-Homoserine],approximate change in surviving CFU (log10),"Biolog plate: PM2, Biolog well: G7",0.923
same,approximate change in surviving CFU (log10),"Biolog plate: PM3, Biolog well: C11",0.365
CC[C@H](C)[C@H](N)C(=O)O [L-Isoleucine],approximate change in surviving CFU (log10),"Biolog plate: PM2, Biolog well: G9",0.794
same,approximate change in surviving CFU (log10),"Biolog plate: PM3, Biolog well: B4",-0.0429
CC(C)C[C@H](N)C(=O)O [L-Leucine],approximate change in surviving CFU (log10),"Biolog plate: PM2, Biolog well: G10",0.451
same,approximate change in surviving CFU (log10),"Biolog plate: PM3, Biolog well: B5",-0.236
CSCC[C@H](N)C(=O)O [L-Methionine],approximate change in surviving CFU (log10),"Biolog plate: PM2, Biolog well: G12",0.365
same,approximate change in surviving CFU (log10),"Biolog plate: PM3, Biolog well: B7",-0.88
NCCC[C@H](N)C(=O)O [L-Ornithine],approximate change in surviving CFU (log10),"Biolog plate: PM2, Biolog well: H1",0.708
same,approximate change in surviving CFU (log10),"Biolog plate: PM3, Biolog well: C12",0.172
N[C@@H](Cc1ccccc1)C(=O)O [L-Phenylalanine],approximate change in surviving CFU (log10),"Biolog plate: PM2, Biolog well: H2",-0.322
same,approximate change in surviving CFU (log10),"Biolog plate: PM3, Biolog well: B8",-0.215
O=C1CC[C@@H](C(=O)O)N1 [L-Pyroglutamic Acid],approximate change in surviving CFU (log10),"Biolog plate: PM2, Biolog well: H3",-0.0858
same,approximate change in surviving CFU (log10),"Biolog plate: PM3, Biolog well: D3",-0.258
CC(C)[C@H](N)C(=O)O [L-Valine],approximate change in surviving CFU (log10),"Biolog plate: PM2, Biolog well: H4",0.15
same,approximate change in surviving CFU (log10),"Biolog plate: PM3, Biolog well: C2",-0.386
"C[N+](C)(C)CC(O)CC(=O)[O-] (racemic) [D,L-Carnitine]",approximate change in surviving CFU (log10),"Biolog plate: PM2, Biolog well: H5",0.365
NCCCCN [Putrescine],approximate change in surviving CFU (log10),"Biolog plate: PM2, Biolog well: H8",0.322
same,approximate change in surviving CFU (log10),"Biolog plate: PM3, Biolog well: D11",-0.3

# — the supplement of paper PMC11738630
